# Source: paper PMC9911399, “Two distinct binding modes provide the RNA-binding protein RbFox with extraordinary sequence specificity”
# Numbering of substitutions follows the chain as printed; changes in the protein carry UniProt numbers. Whole data set: some 16,000 sequences, median “ka relative to ugcaugu” near 0.0091, cut for the highest 2% near 0.032. The sample as a whole holds a higher share of the highest values than the screen did.
# T1: RBFOX1 RRM (Homo sapiens, UniProt Q9NWB1 109-208)
# T1 sequence: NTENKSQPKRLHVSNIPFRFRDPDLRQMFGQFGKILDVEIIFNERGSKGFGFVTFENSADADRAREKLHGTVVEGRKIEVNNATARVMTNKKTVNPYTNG
# B1: AAAUAUU (DNA:RNA)
# RNA: GGGAGACCGGAAUUCAGAUUGUCCAAAUAUUUUAAAUCCCGUCGUAGCCACCA
# DNA 1: CAATCTGAATTCCGGTCTCCC
# DNA 2: TGGTGGCTACGACGGGATT
# B2: CUUGAAA (DNA:RNA)
# RNA: B1 RNA with A25C, A26U, A27U, U28G, U30A, U31A
# DNA 1: CAATCTGAATTCCGGTCTCCC
# DNA 2: TGGTGGCTACGACGGGATT
# B3: CGUUCGG (DNA:RNA)
# RNA: B1 RNA with A25C, A26G, A27U, A29C, U30G, U31G
# DNA 1: CAATCTGAATTCCGGTCTCCC
# DNA 2: TGGTGGCTACGACGGGATT
# B4: UGCUUAU (DNA:RNA)
# RNA: B1 RNA with A25U, A26G, A27C, A29U, U30A
# DNA 1: CAATCTGAATTCCGGTCTCCC
# DNA 2: TGGTGGCTACGACGGGATT
# B5: UGAUUGG (DNA:RNA)
# RNA: B1 RNA with A25U, A26G, A29U, U30G, U31G
# DNA 1: CAATCTGAATTCCGGTCTCCC
# DNA 2: TGGTGGCTACGACGGGATT
# B6: GUGCUUG (DNA:RNA)
# RNA: B1 RNA with A25G, A26U, A27G, U28C, A29U, U31G
# DNA 1: CAATCTGAATTCCGGTCTCCC
# DNA 2: TGGTGGCTACGACGGGATT
# B7: UUGCUCC (DNA:RNA)
# RNA: GGGAGACCGGAAUUCAGAUUGUCCUUGCUCCUUAAAUCCCGUCGUAGCCACCA
# DNA 1: CAATCTGAATTCCGGTCTCCC
# DNA 2: TGGTGGCTACGACGGGATT
# B8: UGCUUGG (DNA:RNA)
# RNA: B7 RNA with U26G, G27C, C28U, C30G, C31G
# DNA 1: CAATCTGAATTCCGGTCTCCC
# DNA 2: TGGTGGCTACGACGGGATT
# B9: GUCGUGC (DNA:RNA)
# RNA: B7 RNA with U25G, G27C, C28G, C30G
# DNA 1: CAATCTGAATTCCGGTCTCCC
# DNA 2: TGGTGGCTACGACGGGATT
# B10: UUGCCCG (DNA:RNA)
# RNA: B7 RNA with U29C, C31G
# DNA 1: CAATCTGAATTCCGGTCTCCC
# DNA 2: TGGTGGCTACGACGGGATT
# B11: UUGCUCG (DNA:RNA)
# RNA: B7 RNA with C31G
# DNA 1: CAATCTGAATTCCGGTCTCCC
# DNA 2: TGGTGGCTACGACGGGATT
# B12: UCCGUGC (DNA:RNA)
# RNA: B7 RNA with U26C, G27C, C28G, C30G
# DNA 1: CAATCTGAATTCCGGTCTCCC
# DNA 2: TGGTGGCTACGACGGGATT
# B13: UCCUGCU (DNA:RNA)
# RNA: B1 RNA with A25U, A26C, A27C, A29G, U30C
# DNA 1: CAATCTGAATTCCGGTCTCCC
# DNA 2: TGGTGGCTACGACGGGATT
# B14: UGCUUGU (DNA:RNA)
# RNA: B1 RNA with A25U, A26G, A27C, A29U, U30G
# DNA 1: CAATCTGAATTCCGGTCTCCC
# DNA 2: TGGTGGCTACGACGGGATT
# B15: UUGGUGC (DNA:RNA)
# RNA: B7 RNA with C28G, C30G
# DNA 1: CAATCTGAATTCCGGTCTCCC
# DNA 2: TGGTGGCTACGACGGGATT
# B16: UUUCUUU (DNA:RNA)
# RNA: B7 RNA with G27U, C30U, C31U
# DNA 1: CAATCTGAATTCCGGTCTCCC
# DNA 2: TGGTGGCTACGACGGGATT
# B17: UUGUCUG (DNA:RNA)
# RNA: B7 RNA with C28U, U29C, C30U, C31G
# DNA 1: CAATCTGAATTCCGGTCTCCC
# DNA 2: TGGTGGCTACGACGGGATT
# B18: GACUUAC (DNA:RNA)
# RNA: B1 RNA with A25G, A27C, A29U, U30A, U31C
# DNA 1: CAATCTGAATTCCGGTCTCCC
# DNA 2: TGGTGGCTACGACGGGATT
# B19: AGCGCCC (DNA:RNA)
# RNA: B7 RNA with U25A, U26G, G27C, C28G, U29C
# DNA 1: CAATCTGAATTCCGGTCTCCC
# DNA 2: TGGTGGCTACGACGGGATT
# B20: GAUUAAA (DNA:RNA)
# RNA: B1 RNA with A25G, A27U, U30A, U31A
# DNA 1: CAATCTGAATTCCGGTCTCCC
# DNA 2: TGGTGGCTACGACGGGATT
# B21: CAAACAU (DNA:RNA)
# RNA: B1 RNA with A25C, U28A, A29C, U30A
# DNA 1: CAATCTGAATTCCGGTCTCCC
# DNA 2: TGGTGGCTACGACGGGATT
# B22: UAGGGUA (DNA:RNA)
# RNA: B1 RNA with A25U, A27G, U28G, A29G, U31A
# DNA 1: CAATCTGAATTCCGGTCTCCC
# DNA 2: TGGTGGCTACGACGGGATT
# B23: CGGCUCA (DNA:RNA)
# RNA: B7 RNA with U25C, U26G, C31A
# DNA 1: CAATCTGAATTCCGGTCTCCC
# DNA 2: TGGTGGCTACGACGGGATT
# B24: AUGGGUC (DNA:RNA)
# RNA: B7 RNA with U25A, C28G, U29G, C30U
# DNA 1: CAATCTGAATTCCGGTCTCCC
# DNA 2: TGGTGGCTACGACGGGATT
# B25: ACGAACG (DNA:RNA)
# RNA: B1 RNA with A26C, A27G, U28A, U30C, U31G
# DNA 1: CAATCTGAATTCCGGTCTCCC
# DNA 2: TGGTGGCTACGACGGGATT
# B26: GAGUUAU (DNA:RNA)
# RNA: B1 RNA with A25G, A27G, A29U, U30A
# DNA 1: CAATCTGAATTCCGGTCTCCC
# DNA 2: TGGTGGCTACGACGGGATT
# B27: UUGCUGC (DNA:RNA)
# RNA: B7 RNA with C30G
# DNA 1: CAATCTGAATTCCGGTCTCCC
# DNA 2: TGGTGGCTACGACGGGATT
# B28: UGCUUAA (DNA:RNA)
# RNA: B7 RNA with U26G, G27C, C28U, C30A, C31A
# DNA 1: CAATCTGAATTCCGGTCTCCC
# DNA 2: TGGTGGCTACGACGGGATT
# B29: UGCUAGU (DNA:RNA)
# RNA: B1 RNA with A25U, A26G, A27C, U30G
# DNA 1: CAATCTGAATTCCGGTCTCCC
# DNA 2: TGGTGGCTACGACGGGATT
# B30: CUAGUUG (DNA:RNA)
# RNA: B1 RNA with A25C, A26U, U28G, A29U, U31G
# DNA 1: CAATCTGAATTCCGGTCTCCC
# DNA 2: TGGTGGCTACGACGGGATT
# B31: UGCUUGA (DNA:RNA)
# RNA: B7 RNA with U26G, G27C, C28U, C30G, C31A
# DNA 1: CAATCTGAATTCCGGTCTCCC
# DNA 2: TGGTGGCTACGACGGGATT
# B32: UGAUUGC (DNA:RNA)
# RNA: B7 RNA with U26G, G27A, C28U, C30G
# DNA 1: CAATCTGAATTCCGGTCTCCC
# DNA 2: TGGTGGCTACGACGGGATT
# B33: UGCUUGC (DNA:RNA)
# RNA: B7 RNA with U26G, G27C, C28U, C30G
# DNA 1: CAATCTGAATTCCGGTCTCCC
# DNA 2: TGGTGGCTACGACGGGATT
# B34: UUGAUGC (DNA:RNA)
# RNA: B7 RNA with C28A, C30G
# DNA 1: CAATCTGAATTCCGGTCTCCC
# DNA 2: TGGTGGCTACGACGGGATT
# B35: CUGCUAG (DNA:RNA)
# RNA: B7 RNA with U25C, C30A, C31G
# DNA 1: CAATCTGAATTCCGGTCTCCC
# DNA 2: TGGTGGCTACGACGGGATT
# Molecular target: T1, RBFOX1 RRM
# Assay: EMSA; HiTS-Eq, 1 nM pool, 10 min; buffer printed only for the single-RNA assays: 10 mM Tris pH 7.5, 150 mM NaCl, 3.4 mM EDTA, 0.001% NP-40, 30 C
# Conditions: tags: His6 N-terminal (pET28a); label: 5' 32P
# Procedure, shortened: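 These values rest on relative association constants, computed from read-count changes of each RNA species versus the control reaction and normalised to the cognate motif. Reads came from free RNA recovered by 8% native PAGE after purified RbFox RRM (wild type or mutant) at increasing concentrations was equilibrated for 10 min in 50 µL with 1 nM of a 5′-radiolabelled pool with 7 randomized nucleotides and DNA-annealed flanks.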
row,Binder,binding signal
1,B1,0.00092 KA relative to UGCAUGU
2,B2,0.00785 KA relative to UGCAUGU
3,B3,0.0132 KA relative to UGCAUGU
4,B4,0.0138 KA relative to UGCAUGU
5,B5,0.0223 KA relative to UGCAUGU
6,B6,0.053 KA relative to UGCAUGU
7,B7,0.0158 KA relative to UGCAUGU
8,B8,0.0481 KA relative to UGCAUGU
9,B9,0.0206 KA relative to UGCAUGU
10,B10,0.0225 KA relative to UGCAUGU
11,B11,0.0477 KA relative to UGCAUGU
12,B12,0.0168 KA relative to UGCAUGU
13,B13,0.0144 KA relative to UGCAUGU
14,B14,0.0532 KA relative to UGCAUGU
15,B15,0.0277 KA relative to UGCAUGU
16,B16,0.0113 KA relative to UGCAUGU
17,B17,0.0312 KA relative to UGCAUGU
18,B18,0.00749 KA relative to UGCAUGU

row,Binder,binding signal
1,B19,0.00884 KA relative to UGCAUGU
2,B20,0.00427 KA relative to UGCAUGU
3,B21,0.000358 KA relative to UGCAUGU
4,B22,0.0162 KA relative to UGCAUGU
5,B23,0.00697 KA relative to UGCAUGU
6,B24,0.0197 KA relative to UGCAUGU
7,B25,0.0126 KA relative to UGCAUGU
8,B26,0.00747 KA relative to UGCAUGU
9,B27,0.0167 KA relative to UGCAUGU
10,B28,0.0138 KA relative to UGCAUGU
11,B29,0.0309 KA relative to UGCAUGU
12,B30,0.0137 KA relative to UGCAUGU
13,B31,0.0378 KA relative to UGCAUGU
14,B32,0.0265 KA relative to UGCAUGU
15,B33,0.088 KA relative to UGCAUGU
16,B34,0.0187 KA relative to UGCAUGU
17,B35,0.0317 KA relative to UGCAUGU
